The panel holds about 83,000 compounds, 20% with a hit somewhere; the sample as a whole holds those more often.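 Growth was measured after 48 h exposure to one concentration of compound in 96-well plates. Values under 10 count as active.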 A number with no mark means an inactive call. Calls of active or inactive are those of the source.
Test system: HL-60(TB) leukemia
Test: NCI-60 one-dose screen, 48 h (100 = growth as untreated, 0 = no growth, -100 = all killed)
Conditions: 10 µM unless noted

SMILES	growth
O=C1CSC(c2ccc(O)cc2)N1c1nnc(Cn2cnnc2)o1 (configuration not stated)	59.1%
CCOC(=O)NNC(=S)Nc1ccccc1	106%
COc1ccc(Nc2ncc(Br)c(NCCCNC(=O)C3CCC3)n2)cc1	-12.8% (active)
N#CC(=C1C=CC(=NO)C=C1)c1ccccc1	4.88% (active)
CN1CCn2c(c(Sc3ccc(C(=O)NO)cc3)c3ccccc32)C1=O	-1.35% (active)
CCN(CC)CCOc1ccc2ccc(=O)oc2c1	3.42% (active)
O=c1cc(-c2nccc3c2[nH]c2ccccc23)c2cc(Cl)ccc2o1	0.737% (active)
CCN1C(=O)N(CC)C2Nn3c(s/c(=C4\C(=O)Nc5ccccc54)c3=O)=NC21 (configuration not stated)	27.8%
CC1=C(C(=O)Nc2ccc(F)cc2)C(c2ccc(C)cc2)C2=C(CC(C)(C)CC2=O)N1 (configuration not stated)	114%
O=[N+]([O-])c1ccc(OCCO)cc1	125%
CCOc1cc2c(Cl)ncnc2c(OCC)c1OCC	-16.4% (active)
CCCCCCCC/C=C\CCCCCCCCOc1cccc(CC(=O)NCC[N+]2(C)CCOCC2)c1	67.6%
CC(=O)c1cc(Cl)ccc1O	103%
O=S(Nc1ccccc1)c1ccc(Cl)cc1 (configuration not stated)	90.8%
O=C1/C(=C/c2ccc(Br)cc2)COc2ccc(O)cc21	-15.7% (active)
O=C(CC(CC(=O)c1ccccc1)c1ccccc1O)c1ccccc1	96.8%
[2H]C([2H])([2H])Oc1cc(F)ccc1/C=C/C(=O)/C=C(/C=C/c1ccc(F)cc1OC([2H])([2H])[2H])OB(F)F	11.6%
COc1ccc(/C(=N/O)c2cc(OC)c(OC)c(OC)c2)c(OC)c1N	-24.6% (active)
COc1ccc(OC)c(/C=C2\Oc3cc(O)ccc3C2=O)c1	95.7%

SMILES	growth
CN1C(=O)NC(c2ccc3c(c2)OCO3)C=C1c1ccccc1 (configuration not stated)	99%
COc1ccc(C(=O)CCC(=O)O)cc1	98.6%
Nc1c(C(=O)Nc2ccccc2)sc2nc3c(cc12)CCC3	60.9%
O=C1/C(=C\C(Cl)=C/c2ccc([N+](=O)[O-])cc2)SC(=S)N1CCc1ccc(O)cc1	2.21% (active)
Cc1ccc(-c2nc(/C=C3/C(=O)N(C)c4ccc(F)cc43)c3ccccn23)cc1	102%
C=C1C(=O)O[C@H]2[C@H]1CC/C(COC(=O)NCCc1c[nH]c3ccc(Cl)cc13)=C\CC[C@@]1(C)O[C@@H]21	-26.2% (active)
COc1cc(/C=C/C(=O)c2ccc(F)cc2)ccc1OCCCCCOc1cc2c(cc1OC)C(=O)N1CCCC1C=N2 (configuration not stated)	-37.2% (active)
COc1nc2c(c(=O)n1C)CN(c1ccccc1)C(=O)C(C)N2 (configuration not stated)	94%
O=C(CCCCNC(=O)c1cc(=O)c(O)co1)Nc1ccccc1	54.7%
O=[N+]([O-])C1=C(c2ccccc2)SC=C(c2ccccc2)S1	70.9%
COC(=O)c1c(C)c2n(c1C)C(=O)C(c1ccccc1)=C2	67%
Cl.Fc1c[c-]c(-c2ccccn2)c(F)c1.[Pt].c1ccc(P(c2ccccc2)C([PH+](c2ccccc2)c2ccccc2)[PH+](c2ccccc2)c2ccccc2)cc1	8.71% (active)
O=C(CN1C(=O)NC(c2ccccc2)(c2ccccc2)C1=O)c1ccc(N2CCCC2)cc1	85.5%
CSc1nc(-c2ccco2)c(C#N)c(=O)n1C	95.9%
C(=N\Nc1ncc(-c2cc3cc4c(cc3o2)OCO4)s1)/c1ccco1	16.2%
CN(C)c1nc2c([nH]1)c(=O)n(C)c(=O)n2C	108%
COc1ccc(/C=C(\C#N)n2nnc3cc(F)c(F)cc32)c(OC)c1OC	10.4%
N#Cc1c(-c2ccccc2)nc(SCC(=O)N2CCN(c3ccccc3)CC2)[nH]c1=O	62.5%

From PubChem BioAssay (NCI)
